According to ChEMBL document CHEMBL4513216, “Probing the Open Global Health Chemical Diversity Library for Multistage-Active Starting Points for Next-Generation Antimalarials” (ACS Infect Dis, 2020):
About 8,600 (12%) of roughly 69,000 compounds showed an effect of 50% or more. Many of the other results were omitted from the sample, so strong results are more common in it than they were.

These compounds were tested on Plasmodium berghei (assay: Screen against P. berghei liver stage (PbLuc), transformed with Luciferase, at 10uM). Details: tested at 10 uM.
Format: functional, HepG2

Q: For `CNC(=O)c1cccnc1N1CCN(C/C=C/c2ccccc2)CC1`, which INHIBITION is on record?
A: 25.1%

Q: Which INHIBITION does the source give for `Cc1cccc(CN2CCOC3(CCCN(CC(=O)N(C)C)C3)C2)n1` (stereo unspecified) here?
A: 59.3%

Q: `CC(=O)Nc1nc2c(s1)C1(CCCC1)Nc1ccccc1S2` was tested. Which INHIBITION did it give?
A: 41.2%

Q: `CSc1ccccc1C(=O)N(C)Cc1nncn1C(C)C` was tested. Which INHIBITION did it give?
A: 37.4%

Q: For `CC(C)COCCC(=O)NCCC(=O)N1CCN(c2ccccn2)CC1`, which INHIBITION is on record?
A: 56.6%

Q: With `Cc1ccc(S(=O)(=O)N2CCc3ccc(F)cc32)cc1C(=O)O` as the compound, how does the INHIBITION read?
A: -3.2%

Q: Which INHIBITION does the source give for `CC(=O)N(Cc1noc(C)n1)C1CCN(Cc2ccon2)C1` (stereo unspecified) here?
A: 65.5%

Q: With `COc1cccc(NC(=O)NCc2cnn(C)c2)c1` as the compound, how does the INHIBITION read?
A: 13%

Q: Which INHIBITION does the source give for `Cc1csc(C(Cc2cccs2)NCc2cc3c(cc2C)OCO3)n1` (stereo unspecified) here?
A: 45.45%

Q: Which INHIBITION does the source give for `O=C1CCCCN1CSc1nnnn1-c1ccc(Cl)cc1` here?
A: 30.4%

Q: `Cc1cnn(CCNCC(O)COc2ccc3ccccc3c2)c1` (stereo unspecified) was tested. Which INHIBITION did it give?
A: 17.4%

Q: How did the INHIBITION turn out when `O=C([C@H]1C[C@H]2OCC[C@H]2N(Cc2ccc(F)cc2)C1)N1CCCCO1` was run?
A: 38.1%

Q: `CCc1nc(CN2CCCN(c3ncnc4sccc34)CC2)no1` was tested. Which INHIBITION did it give?
A: 95.1%

Q: `CC1c2ncc(CNC(=O)C3CC3)n2CCN1Cc1nccs1` (stereo unspecified) was tested. Which INHIBITION did it give?
A: -4.32%

Q: Which INHIBITION does the source give for `CCc1nc(CN2CCCN(c3nccs3)CC2)no1` here?
A: 22.5%

Q: For `CCCNc1c(NC(=O)NCCCOC)c(=O)oc2ccccc12`, which INHIBITION is on record?
A: -13.6%

Q: For `CN(C)S(=O)(=O)N1CC[C@]2(C[C@@H](OCc3ccccn3)CO2)C1`, which INHIBITION is on record?
A: 39.4%

Q: `Cc1nn(C)c(=O)c2nn(-c3ccc(Cl)cc3)c(C)c12` was tested. Which INHIBITION did it give?
A: 28.5%

Q: With `O=C1CN(C(=O)CC2c3ccccc3CCc3ccccc32)CCN1` as the compound, how does the INHIBITION read?
A: 42.1%

Q: Which INHIBITION does the source give for `Cc1nc(N2CCN3CCCCC3C2)nc2cc(S(C)(=O)=O)ccc12` (stereo unspecified) here?
A: 20.6%

Q: With `CCc1nc(C2CCCN2C(=O)c2c[nH]c(C)n2)no1` (stereo unspecified) as the compound, how does the INHIBITION read?
A: 26.1%

Q: Which INHIBITION does the source give for `CSCC[C@H](N)C(=O)NCc1cc2n(n1)CCCN(C(=O)C1CCC1)C2` here?
A: 28.5%

Q: Which INHIBITION does the source give for `CC(C)C(=O)NC1CCCN(C(=O)c2cc(Cl)ccc2O)C1` (stereo unspecified) here?
A: 18.2%

Q: For `Cc1nc(O)ccc1C(=O)NCc1ncccc1F`, which INHIBITION is on record?
A: 12.6%

Q: For `CCN1CC2(CC1=O)CN(Cc1cccs1)CCN(C(=O)C(C)C)C2` (stereo unspecified), which INHIBITION is on record?
A: -9.76%

Q: With `Cc1nc2c(C)cccc2cc1C(=O)N1CCC2(CCN(C)CC2)C1` as the compound, how does the INHIBITION read?
A: -17.7%

Q: For `CCN(CC)S(=O)(=O)N1CCCC(c2nccn2Cc2ccncc2)C1` (stereo unspecified), which INHIBITION is on record?
A: 70.1%

Q: For `Cc1ccc(C(=O)N2CC[C@H]3[C@@H]2CCC(=O)N3c2cccnc2)o1`, which INHIBITION is on record?
A: 23.1%

Q: `CCOc1ccc(OCc2nc3c(c(=O)[nH]2)CCNC3)cc1` was tested. Which INHIBITION did it give?
A: 26.7%

Q: Which INHIBITION does the source give for `CN(Cc1ccccn1)C(C(=O)O)c1ccc2c(c1)OCO2` (stereo unspecified) here?
A: 40.3%

Q: `Cc1nc2c(c(NCC(c3cccnc3)N3CCOCC3)n1)CCNC2` (stereo unspecified) was tested. Which INHIBITION did it give?
A: 18.2%

Q: Which INHIBITION does the source give for `O=C(C1=CCCC1)N1CCO[C@H]2[C@@H](Oc3ccccn3)CC[C@@H]21` here?
A: 30.1%

Q: `COc1cccc(CN2C[C@@H]3COC[C@]3(CNC(=O)C3CC3)C2)c1` was tested. Which INHIBITION did it give?
A: 43%

Q: With `CN(Cc1cccc(F)c1)S(=O)(=O)N1CCOCC1` as the compound, how does the INHIBITION read?
A: -26.1%

Q: How did the INHIBITION turn out when `N[C@H]1CN(CCCOc2ccccc2)C[C@@H]1C1CC1` was run?
A: 53.8%

Q: How did the INHIBITION turn out when `CC(C)CCC(=O)N1CCCC1c1nnc2n1CCCCC2` (stereo unspecified) was run?
A: 26.9%

Q: How did the INHIBITION turn out when `CN1CCN(C)C(CNc2c(C#N)cnc3ccc(Cl)cc23)C1` (stereo unspecified) was run?
A: 7.18%

Q: With `Cc1ccc(N(C)S(=O)(=O)c2cc(C(=O)O)cs2)cc1` as the compound, how does the INHIBITION read?
A: 52.5%

Q: Which INHIBITION does the source give for `CCc1ncc2c(n1)CN(Cc1cc(C)on1)CC2` here?
A: 35.4%

Q: With `Cc1nsc(NC(=O)N2CCCCC2CCCO)n1` (stereo unspecified) as the compound, how does the INHIBITION read?
A: 48%

Q: Which INHIBITION does the source give for `c1ccc(CO[C@H]2CC[C@H]3[C@H]2OCCN3Cc2nccs2)nc1` here?
A: 22.2%

Q: `Cc1nc[nH]c1-c1nccn1-c1cccc(CN2CCCC2)c1` was tested. Which INHIBITION did it give?
A: 53%

Q: With `O=C(C1CC1)N1CCCN(c2ncnc3c2CCNCC3)CC1` as the compound, how does the INHIBITION read?
A: -20.6%

Q: `CCn1cc(NC(=O)NCc2ccc3c(c2)OCO3)cn1` was tested. Which INHIBITION did it give?
A: -25.9%

Q: For `OC(CNC1CCSCC1)c1cccc(OCc2ccccc2)c1` (stereo unspecified), which INHIBITION is on record?
A: 44.5%

Q: How did the INHIBITION turn out when `COc1ccc(C)cc1CN1CCCC1c1noc(C2CC2)n1` (stereo unspecified) was run?
A: 80.3%

Q: Which INHIBITION does the source give for `CNC(=O)CCOC(=O)c1cccc(-n2ccc(C(F)(F)F)n2)c1` here?
A: 24.8%

Q: With `COc1ncccc1C(=O)N1CCCC1c1c(C)nn(C)c1Cl` (stereo unspecified) as the compound, how does the INHIBITION read?
A: -23.9%

Q: For `Cc1cnc(N2CCCC3(COCCN(c4ccc(C)nn4)C3)C2)nc1` (stereo unspecified), which INHIBITION is on record?
A: 52.6%

Q: Which INHIBITION does the source give for `COCCNc1nnc(-c2cnc(C)cn2)s1` here?
A: -54.1%

Q: How did the INHIBITION turn out when `Cn1cc(CN2CC[C@H]3O[C@@H](C(=O)NC4CC4)CC[C@H]32)cn1` was run?
A: 62.4%

Q: How did the INHIBITION turn out when `CC[C@@H](c1ccccc1)n1c(CN)n[nH]c1=O` was run?
A: 4.48%

Q: How did the INHIBITION turn out when `CCN(c1ccc(C(=O)NCCCN2CCOCC2)cc1)S(=O)(=O)CC` was run?
A: -0.79%

Q: For `Cc1nc(CN2CCC3(CC2)NC(=O)CC3c2ccccc2)cs1` (stereo unspecified), which INHIBITION is on record?
A: 34.1%

Q: How did the INHIBITION turn out when `Cc1cc(N)nc(C2(C)CCCN2C(=O)Cc2ccc(F)cc2)n1` (stereo unspecified) was run?
A: 29.2%

Q: `Cc1ccsc1CN1CC[C@H]2O[C@H](C(=O)N3CCCO3)CC[C@H]21` was tested. Which INHIBITION did it give?
A: -18.4%

Q: With `CC1CN(C)CCN1C(=O)c1ccc(-n2cnnc2)cc1` (stereo unspecified) as the compound, how does the INHIBITION read?
A: 66.1%

Q: With `Cc1oc(C(=O)Nc2ccccc2F)cc1S(N)(=O)=O` as the compound, how does the INHIBITION read?
A: 17.5%

Q: How did the INHIBITION turn out when `CCCn1nnc2c(sc3nc(N4CCOCC4)c4c(c32)CCC4)c1=O` was run?
A: 80.6%

Q: Which INHIBITION does the source give for `O=S(=O)(c1cccs1)N1CCCCC1c1ccn[nH]1` (stereo unspecified) here?
A: 29.3%

Q: For `CNC(=O)c1cccc(CN2CCN(C3=NCC(C)(C)S3)CC2)c1`, which INHIBITION is on record?
A: 28.7%

Q: With `N[C@H]1CN(C(=O)CCC(F)(F)F)C[C@@H]1c1ccccc1` as the compound, how does the INHIBITION read?
A: 36.5%

Q: With `CC(C)c1nc(CN2CCCN(c3nccs3)CC2)no1` as the compound, how does the INHIBITION read?
A: 25.4%

Q: `CCCC(C)NCc1cccnc1N1CCN(c2ccccn2)CC1` (stereo unspecified) was tested. Which INHIBITION did it give?
A: 50.7%

Q: `CSCCC(NC(=O)c1ccc2ccccc2n1)C(=O)O` (stereo unspecified) was tested. Which INHIBITION did it give?
A: 42.6%

Q: `CC(C)NC(=O)C[C@@H]1CCNC[C@@H]1Cc1cc(-c2ccccn2)on1` was tested. Which INHIBITION did it give?
A: -14.2%
